Sampled rows, rich in hits. Any-hit rate of the full collection: about 2.5%.
TrxR1 substrate – qHTS Assay for Substrates of Mammalian Selenoprotein Thioredoxin Reductase 1 (TrxR1): qHTS | Thioredoxin reductase 1, cytoplasmic (Rattus norvegicus), O89049 | purified TrxR1 substrate turnover, NADPH consumption readout | Potency, µM (top dose mostly 114 µM), for inactives: at the highest dose activity change, negative = substrate turnover | 390,000 compounds, 0.01% hits | AID 588456, 2011; further: potency means the concentration at half of the fitted maximal effect; on the % scale 0 is the no-effect control and ±100 the full control effect; nearly all actives have a fitted effect of over 50% in size
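Rat TrxR1, dispensed at 90 nM, was prereduced with 400 uM NADPH (final) for 5 min at ~22 deg C, then incubated with compound 15 min before 400 uM selenite. A first-read NADPH fluorescence drop versus no-compound background flagged substrates.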
rTrxR1 inhibitor – qHTS Assay for Inhibitors of Mammalian Selenoprotein Thioredoxin Reductase 1 (TrxR1): qHTS; Thioredoxin reductase 1, cytoplasmic (Rattus norvegicus), O89049; recombinant rTrxR1, NADPH fluorescence consumption, selenite substrate; Potency, µM (top dose mostly 114 µM), for the others: at the top dose activity change, negative = inhibition, usual class: inhibitors; 390,000 compounds, 1% hits; further: potency means the concentration at half of the fitted maximal effect; on the % scale 0 is the no-effect control and ±100 the full control effect; nearly all actives have a fitted effect of over 65% in size
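Rat TrxR1 (90 nM in the dispensed reagent) was pre-reduced with 400 uM NADPH for 5 min at room temperature, then incubated with compound for 15 min. After 400 uM selenite was added, NADPH fluorescence (Ex 340/Em 450 nm) was followed for 8 min.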
miR-21 act – qHTS Assay for Modulators of miRNAs and/orActivators of miR-21. HeLa miR-21 FLuc reporter, luciferase, 48 h. Potency, µM (doses to about 38.3 µM), without a hit: at the top dose activity change, positive = activation, most hits filed as activators. 340,000 tested, under 10 active;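 further: % of control where 0% means no effect; miR-21 action dims this reporter so a rising signal means less miR-21 action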
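Compounds were titrated across several concentrations (up to approximately 40 uM) and incubated 48 hours with HeLa miR-21-FLuc reporter cells (miR-21 target sequence downstream of FLuc, endogenous miR-21). Readout was firefly luciferase luminescence after lytic detection reagent.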
Anesthetic bind – qHTS Assay for Identification of Novel General Anesthetics. Ferritin light chain (Equus caballus), P02791. apoferritin/1-aminoanthracene competitive binding, fluorescence. Potency, µM (titrated, usually from 77.5 µM), for the others: top-dose activity change, negative = displacement, most hits filed as inhibitors. 350,000 compounds, 0.074% hits; further: potency means the concentration at half of the fitted maximal effect; on the % scale 0 is the no-effect control and ±100 the full control effect; nearly all actives have a fitted effect of over 20% in size
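Probe: 1-aminoanthracene (50% saturated, PBS). Protein: horse-spleen apoferritin, 10 uM. Incubation: 10 min, room temperature. Detection: 380 nm excitation, 535 nm emission. Analysis: normalized response, four-parameter Hill.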
ClpP mod – qHTS Assay for Activators of ClpP. ATP-dependent Clp protease proteolytic subunit (Bacillus subtilis (strain 168)), P80244. AID 651965, 2013. 340,000 compounds, 1.9% hits. purified B. subtilis ClpP, FRET peptide cleavage, 20 min. Potency, µM (highest dose often 57.5 µM), without a hit: top-dose activity change, negative = active; active means well fitted falling curve with a large enough effect; inconclusive means small, poorly fitted or top-dose-only effect; inactive means no such curve, though single readings can be large or run the other way; further: potency means the concentration at half of the fitted maximal effect; the source files actives as falling curves though it sought activators and does not explain the sign; nearly all actives have a fitted effect of over 65% in size
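FRET quenching reversal measured ClpP activation: 10 microg/mL B. subtilis ClpP at pH 8 with the FRET-FV decapeptide, read at 430 nm after 320 nm excitation. The 20-min minus 0-min signal was scaled between DMSO/no-enzyme wells and ADEP (5.8 microM final).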
* = called active by the depositor; ! = not confirmed by another sample; [ ] = another dose, or the depositor's remark. Unless noted, the call rests on the fitted dose curve; in most records, active means well fitted curve in the direction sought with a large enough effect; inconclusive means small, poorly fitted or top-dose-only effect, or another doubt; inactive means no such curve, though single readings can be large; an effect the other way counts as inactive or inconclusive.

`C/C(=C1/C=Nc2ccccc21)c1ccc(N(C)C)cc1` gave TrxR1 substrate 9%[0.0914 µM], rTrxR1 inhibitor 9% and ClpP mod -13%.
Cc1ccc2nc(N(CCCN(C)C)C(=O)c3sc4ccccc4c3Cl)sc2c1 was read as TrxR1 substrate -7%, rTrxR1 inhibitor 50µM*, miR-21 act -14%, Anesthetic bind inconclusive and ClpP mod 1%.
For CCCOc1ccc(S(=O)(=O)Nc2ccccn2)c2ccccc12 the results were TrxR1 substrate 19%[57.1 µM], rTrxR1 inhibitor 11%[57.1 µM], miR-21 act -20%, Anesthetic bind -15% and ClpP mod -2%.
For CCN(CC)c1ccc(-c2nc(-c3ccco3)no2)cc1[N+](=O)[O-] the results were TrxR1 substrate -4%, rTrxR1 inhibitor -3%, miR-21 act 0%, Anesthetic bind -8% and ClpP mod -2%.
Screening COc1ccc(CN2COc3ccc4c(-c5ccc(OC)cc5)cc(=O)oc4c3C2)cc1 returned TrxR1 substrate 13%, rTrxR1 inhibitor 4%, miR-21 act -9%, Anesthetic bind 88% and ClpP mod -17%.
Screening COc1cccc(C(=O)N(Cc2nc(-c3ccc(Cl)cc3)no2)C(C)C)c1OC returned TrxR1 substrate -8%, rTrxR1 inhibitor 19%, miR-21 act 3%, Anesthetic bind 0% and ClpP mod -3%.
`COc1ccc(N=N/C(=C\O)C(=O)c2cccs2)cc1` gave TrxR1 substrate -4%[57.1 µM], rTrxR1 inhibitor 3%[57.1 µM], miR-21 act 21% and Anesthetic bind inconclusive.
`COc1ccc(NC(=O)c2nc(S(=O)(=O)Cc3cccc(C)c3)ncc2Cl)c(OC)c1` gave TrxR1 substrate 2%, rTrxR1 inhibitor 13%, miR-21 act -7%, Anesthetic bind -7% and ClpP mod 0%.
Screening O=C(Nc1ccc2ccccc2c1)c1nc(S(=O)(=O)Cc2ccccc2F)ncc1Cl returned TrxR1 substrate -5%, rTrxR1 inhibitor 10µM* and ClpP mod -22%.
Screening Cc1c(CCC(=O)NCCc2ccccc2F)c(=O)oc2cc(O)ccc12 returned TrxR1 substrate 713%, rTrxR1 inhibitor -12%, miR-21 act -5%, Anesthetic bind 336% and ClpP mod 4%.
For COc1ccc(C(=O)CCS(=O)(=O)c2ccc(C)cc2)cc1 the results were TrxR1 substrate 0%, rTrxR1 inhibitor 14µM*, miR-21 act 4%, Anesthetic bind -6% and ClpP mod -2%.
`CN(C)c1ccc(NC(=O)COC(=O)Cn2nnc3ccccc32)cc1` gave TrxR1 substrate -3%, rTrxR1 inhibitor -69%[11.4 µM], miR-21 act -10%, Anesthetic bind 3% and ClpP mod 25µM*.
For Brc1c(-c2ccccc2)nc2n1Cc1ccccc1-2 the results were TrxR1 substrate 8%[57.1 µM], rTrxR1 inhibitor 10%[57.1 µM], miR-21 act -34%, Anesthetic bind -15% and ClpP mod 1%.
`CCN(CC)c1ccc(NC(=O)CCS(=O)(=O)c2cccc3nsnc23)c(C)c1` gave TrxR1 substrate -4%, rTrxR1 inhibitor 79µM*!, miR-21 act 3%, Anesthetic bind -20% and ClpP mod 1%.
`O=C1Cc2ccccc2C(c2ccc(Br)cc2)N1` (configuration not stated) gave TrxR1 substrate 4%, rTrxR1 inhibitor 4%, miR-21 act -1%, Anesthetic bind inconclusive and ClpP mod -1%.
O=C1c2cccc(OCC(=O)N3N=C(c4cccs4)CC3c3ccc(F)cc3)c2CCN1Cc1cccnc1 (configuration not stated) was read as TrxR1 substrate 32%, rTrxR1 inhibitor 12%, miR-21 act 7%, Anesthetic bind 3% and ClpP mod 28µM*.
`COc1ccc(OC(=O)c2cc(-c3ccc4c(c3)OCCO4)on2)cc1` gave TrxR1 substrate 4%, rTrxR1 inhibitor 9%, miR-21 act -3%, Anesthetic bind -15% and ClpP mod -6%.
For Cc1ccc(Cn2c(N)c(S(=O)(=O)c3cccs3)c3nc4ccccc4nc32)cc1 the results were TrxR1 substrate 78%, rTrxR1 inhibitor -21%, miR-21 act -3%, Anesthetic bind 0% and ClpP mod 3.2µM*.
Cc1cccc(NC(=O)c2cnn(-c3ccccc3)c2-n2cccc2)c1C was read as TrxR1 substrate 2%, rTrxR1 inhibitor 16%, miR-21 act -3%, Anesthetic bind -18% and ClpP mod -5%.
For COc1ccc(C(N)c2csc(Nc3ccc(C(=O)NCCCO)cn3)n2)cc1 (configuration not stated) the results were ClpP mod 28µM*.
`CCc1cnc2c(c1SCCC(C)C)c(=O)n(C)c(=O)n2C` gave TrxR1 substrate -2%[57.1 µM], rTrxR1 inhibitor 11%[57.1 µM], miR-21 act -3%, Anesthetic bind -3% and ClpP mod 0%.
For COc1ccc(N2C(=O)[C@@H]3[C@H](C2=O)[C@H](C(=O)c2ccc(OC(C)=O)cc2)N2N=CC=C[C@@H]32)cc1 the results were miR-21 act -56% and Anesthetic bind -20%.
CCc1[nH]c(=O)[nH]c1C(C)S(=O)(=O)c1ccc(C)cc1 (configuration not stated) was read as TrxR1 substrate 12%[57.1 µM], rTrxR1 inhibitor 1.1µM*, miR-21 act 5% and Anesthetic bind 3%.
N#Cc1cccc(NC(=S)Nc2ccccc2)c1 was read as TrxR1 substrate -4%, rTrxR1 inhibitor 45µM*, miR-21 act -7%, Anesthetic bind -7% and ClpP mod 4%.
For CCOc1cc(CN2CCN(c3ccc(C(C)=O)cc3)CC2)ccc1OC the results were TrxR1 substrate 2%, rTrxR1 inhibitor 35µM*, miR-21 act 3%, Anesthetic bind -4% and ClpP mod -9%.
Screening CCCN1CNc2c(c(=O)[nH]c(=S)n2CCc2cc(OC)ccc2OC)C1 returned TrxR1 substrate -6%, rTrxR1 inhibitor -7% and ClpP mod 2%.
For CCOc1c(OC)ccc2c3c(c(=O)oc12)CCCC3 the results were TrxR1 substrate 21%, rTrxR1 inhibitor 16%, miR-21 act -11%, Anesthetic bind -20% and ClpP mod inconclusive.

Compound activity: PubChem BioAssay, National Center for Advancing Translational Sciences (NCATS)
